Data on 19 compounds can be found in PubChem BioAssay.

“And” between values parts separate entries of the source, which are not always exact repeats. Identical values can stand only once. For some assays here: Potency and affinity values are given separately. The source made the active and inactive calls. Unless noted, how the calls were made is not given here.

The target in assay [1] is Cell division control protein 42 homolog (Homo sapiens) (UniProt P60953). Kind of assay: wildtype Cdc42 GTP-binding inhibitors, dose response, biochemical, multiplex bead flow cytometry, Bodipy-FL-GTP (AID 1334;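 active means fitted half-maximal concentration within the tested range, moderate curve steepness, significant signal drop, and little compound fluorescence or bead-linkage interference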). The note with it: bead-based flow cytometry, Bodipy-FL-GTP binding to GST-Cdc42; at 100 µM (top of the series) unless noted.
The target of assay [2] is GTPase HRas (Homo sapiens) (UniProt P01112). The experiment in a line: inhibitors of GTP binding to wildtype Ras, dose response, biochemical, multiplex bead flow cytometry (AID 1335;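 active means fitted half-maximal concentration within 10 nM to 100 µM, steepness 0.5 to 2, significant signal drop, low assay interference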). The note with it: bead-based flow cytometry, Bodipy-GTP binding to GST-Ras; at 100 µM (top of the series) unless noted.
The test system of assay [3] is Ras-related protein Rab-7a (dog), GTP binding. Kind of assay: Rab7 GTP binding inhibitors, potency, dose response, biochemical, wildtype, multiplex bead flow cytometry (AID 1336). (In general: In flow cytometry, cells or beads pass a laser one at a time.)
The target of assay [4] is Ras-related C3 botulinum toxin substrate 1 (Homo sapiens) (UniProt P63000). Kind of assay: wildtype Rac1 GTP binding inhibitors, dose response, biochemical, multiplex bead flow cytometry (AID 1340;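 active means dose curve with midpoint inside tested range, moderate steepness, plateau gap beyond fit error, low compound glow and bead-link interference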). The note with it: GST-Rac1 beads, Bodipy-FL-GTP binding; at 100 µM (top of the series) unless noted.
Assay [5] concerns the target GTPase HRas (Homo sapiens) (UniProt P01112). The experiment in a line: activated Ras mutant GTP binding inhibitors, dose response, biochemical, multiplex bead flow cytometry (AID 1341;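 active means dose-response curve with midpoint inside the tested range, moderate steepness, significant amplitude and little compound fluorescence or bead-attachment interference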;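 further: GST-tagged constitutively activated Ras mutant immobilized on beads and multiplexed with other GTPases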).
In assay [6] the target is Cell division control protein 42 homolog (Homo sapiens) (UniProt P60953). The experiment in a line: activated mutant Cdc42 GTP-binding inhibitors, dose response, biochemical, multiplex bead flow cytometry, Bodipy-FL-GTP (AID 1333;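 active means fitted half-maximal concentration within the tested dose range, moderate curve steepness, a statistically real signal drop, and little compound fluorescence or tag-binding interference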).

Sequence of Cell division control protein 42 homolog (Homo sapiens) (P60953 whole entry, looked up): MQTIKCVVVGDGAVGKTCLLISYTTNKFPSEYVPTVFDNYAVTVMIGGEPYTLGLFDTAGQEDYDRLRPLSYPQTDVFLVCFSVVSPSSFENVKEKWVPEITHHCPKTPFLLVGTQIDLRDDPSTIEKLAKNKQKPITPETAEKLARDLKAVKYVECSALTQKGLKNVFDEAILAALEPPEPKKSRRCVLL
Sequence of GTPase HRas (Homo sapiens) (P01112 whole entry, looked up): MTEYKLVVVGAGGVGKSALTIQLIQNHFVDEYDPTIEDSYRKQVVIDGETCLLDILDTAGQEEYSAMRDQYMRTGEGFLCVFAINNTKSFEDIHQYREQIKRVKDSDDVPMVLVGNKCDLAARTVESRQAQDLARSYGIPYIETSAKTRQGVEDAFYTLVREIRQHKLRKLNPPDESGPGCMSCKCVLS

Take `O=C(C#Cc1ccc(F)cc1)c1ccc([N+](=O)[O-])cc1`: the fluorescence, percent of control (lower = inhibition) in assay [1] was determined as 39.2%. In addition, the GTP binding, percent of control in assay [2] is 142%. Further, the result in assay [3] and in assay [5] was inactive. Further, the GTP binding signal, raw median fluorescence (lower = inhibition) (MCF (arbitrary fluorescence units)) in assay [4] was found to be 48.4.
For `Cc1sc2nc3ccc(NCc4ccco4)nn3c(=O)c2c1C`, the outcome in assay [6], in assay [3] and in assay [5] was inactive. This compound yielded a GTP binding, percent of control in assay [2] of 57.4%.
As to `O=C(O)CCN1C(=O)/C(=C/c2ccc(-c3nc4ccccc4s3)o2)SC1=S`, the outcome in assay [6], in assay [3] and in assay [5] was inactive. In assay [1], this compound returned a fluorescence, percent of control (lower = inhibition) of 32.8%. This compound also returned a GTP binding, percent of control in assay [2] of 53.9%.
Turning to `O=C(O)c1ccc(COc2ccccc2Cl)o1`, the result in assay [6], in assay [3] and in assay [5] was inactive. In assay [1], this compound showed a fluorescence, percent of control (lower = inhibition) of 73.5%. The GTP binding, percent of control in assay [2] stood at 96.7%.
In the case of `Cc1cc(NC(=O)CSc2nc(-c3ccccc3)c(C#N)c(=O)[nH]2)no1`, the result in assay [6] and in assay [3] was inactive. In assay [1], the fluorescence, percent of control (lower = inhibition) stood at 45.4%.
Take `COc1cc(/C=N/Nc2nnc3c(n2)[nH]c2ccccc23)ccc1O`: the compound was called inactive in assay [6], in assay [3] and in assay [5]. This compound also had a fluorescence, percent of control (lower = inhibition) in assay [1] of 33.9%. In assay [2], this compound gave a GTP binding, percent of control of 79.1%.
In the case of `COc1ccccc1NCc1sc(C(=O)O)cc1C`, the compound was called inactive in assay [6], in assay [3] and in assay [5]. The same compound returned a fluorescence, percent of control (lower = inhibition) in assay [1] of 64.9%. For the same compound, the GTP binding, percent of control in assay [2] stood at 86.4%.
Turning to `COc1cc(SC#N)ccc1N=Cc1c(C)[nH]n(-c2ccc(C)c(C)c2)c1=O`, the outcome in assay [6], in assay [3] and in assay [5] was inactive. This compound also registered a fluorescence, percent of control (lower = inhibition) in assay [1] of 44.7%. This compound also gave a GTP binding, percent of control in assay [2] of 83%.
Take `COc1ccc(C(=O)/C=C/Nc2ccc(S(=O)(=O)Nc3nc(C)cc(C)n3)cc2)cc1OC`: the call in assay [6], in assay [3] and in assay [5] was inactive. The same compound showed a fluorescence, percent of control (lower = inhibition) in assay [1] of 39.1%. The compound also showed a GTP binding, percent of control in assay [2] of 80%.
For `CCOC(=O)c1c(NC(=O)C(=O)N/N=C/c2ccc(O)c(OC)c2)sc2c1CCCCC2`, the compound was called inactive in assay [6], in assay [3] and in assay [5]. This compound also registered a GTP binding, percent of control in assay [2] of 64.6%. The compound further gave a GTP binding signal, raw median fluorescence (lower = inhibition) (MCF (arbitrary fluorescence units)) in assay [4] of 184.
With `Cc1cccc(-n2nc(CC#N)c(C#N)c2N)c1`, the result in assay [6], in assay [3] and in assay [5] was inactive. In addition, the fluorescence, percent of control (lower = inhibition) in assay [1] was determined as 33.5%. For the same compound, the GTP binding, percent of control in assay [2] stood at 74.8%.
On to `CCn1nc(C(=O)OCC(=O)c2cc(C)n(Cc3cccs3)c2C)c2ccccc2c1=O`, for which the result in assay [6], in assay [3] and in assay [5] was inactive. This compound also displayed a fluorescence, percent of control (lower = inhibition) in assay [1] of 46.9%. The GTP binding, percent of control in assay [2] turned out to be 64.2%.
Take `O=C(NCc1ccc2c(c1)OCO2)c1ccc(CSCc2cccc(Cl)c2)o1`: the fluorescence, percent of control (lower = inhibition) in assay [1] came to 31%. The same compound gave a GTP binding, percent of control in assay [2] of 76.4%. Further, the outcome in assay [3] and in assay [5] was inactive. This compound also registered a GTP binding signal, raw median fluorescence (lower = inhibition) (MCF (arbitrary fluorescence units)) in assay [4] of 266.
`COc1cc(OC)c(-c2c3cc(O)c(=O)cc-3oc3cc(O)c(O)cc23)cc1OC` showed a GTP binding signal, raw median fluorescence (lower = inhibition) (MCF (arbitrary fluorescence units)) in assay [4] of 480.
In turn, `CCc1ccc(NS(=O)(=O)c2ccc3[nH]cc(C(=O)N4CCc5ccccc54)c(=O)c3c2)cc1` registered a GTP binding, percent of control in assay [2] of 62.6%. For the same compound, the compound was called inactive in assay [3] and in assay [5]. In assay [4], this compound had a GTP binding signal, raw median fluorescence (lower = inhibition) (MCF (arbitrary fluorescence units)) of 167.
The compound `CC(=O)c1ccc(C#CC(=O)c2ccc([N+](=O)[O-])cc2)cc1` showed a GTP binding, percent of control in assay [2] of 204%. Further, the call in assay [3] and in assay [5] was inactive. For the same compound, the GTP binding signal, raw median fluorescence (lower = inhibition) (MCF (arbitrary fluorescence units)) in assay [4] is 55.9.
Regarding `NS(=O)(=O)c1ccc(N2N=C(c3ccccc3)CC2c2cccc(F)c2)cc1` (configuration not stated), in assay [2], the GTP binding, percent of control is 50% and 86.8%. The compound was called inactive in assay [3] and in assay [5]. For the same compound, the GTP binding signal, raw median fluorescence (lower = inhibition) (MCF (arbitrary fluorescence units)) in assay [4] was 0 and 100.
In assay [4], `CC1CCN(c2ncccc2C(=O)O)CC1` had a GTP binding signal, raw median fluorescence (lower = inhibition) (MCF (arbitrary fluorescence units)) of 407.
In turn, `O=C(/C=C/c1ccco1)Nc1ccc(-c2nc3ccccc3[nH]2)cc1` registered a GTP binding signal, raw median fluorescence (lower = inhibition) (MCF (arbitrary fluorescence units)) in assay [4] of 273.
